The source of these data is PubChem BioAssay AID720540 (National Center for Advancing Translational Sciences (NCATS), 2013).

Each structure is given as a SMILES string. The whole screen tested about 1,300 compounds, of which about 460 (35%) were called active. About 39% were inconclusive and are not listed. Some of the results follow. Unmarked numbers belong to inactive results. The call rests on the fitted dose curve; in most records, active means well fitted inhibition curve with a large enough effect; inconclusive means small, poorly fitted or top-dose-only effect; inactive means flat fitted curve, though single readings scatter.
Potency means the concentration at half of the fitted maximal effect.

Chain of Protein phosphatase EYA2 (Homo sapiens) (O00167 whole entry, looked up): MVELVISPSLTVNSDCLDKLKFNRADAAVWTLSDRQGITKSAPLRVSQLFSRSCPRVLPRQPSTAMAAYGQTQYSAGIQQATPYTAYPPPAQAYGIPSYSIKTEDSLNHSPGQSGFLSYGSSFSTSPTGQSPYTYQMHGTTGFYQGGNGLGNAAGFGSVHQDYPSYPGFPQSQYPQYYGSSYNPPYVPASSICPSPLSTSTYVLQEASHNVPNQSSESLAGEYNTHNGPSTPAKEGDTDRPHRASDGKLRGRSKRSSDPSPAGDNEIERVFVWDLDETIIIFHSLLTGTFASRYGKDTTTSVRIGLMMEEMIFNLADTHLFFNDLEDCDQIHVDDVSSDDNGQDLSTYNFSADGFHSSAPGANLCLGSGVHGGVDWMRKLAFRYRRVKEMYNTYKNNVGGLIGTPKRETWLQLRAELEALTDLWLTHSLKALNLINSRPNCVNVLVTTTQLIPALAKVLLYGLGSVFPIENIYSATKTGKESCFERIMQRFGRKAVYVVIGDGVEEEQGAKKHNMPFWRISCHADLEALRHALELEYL

The target of the experiment is Protein phosphatase EYA2 (Homo sapiens) (UniProt O00167). The experiment is described as follows: qHTS for Inhibitors of the Phosphatase Activity of Eya2: Confirmatory Assay for Cherry-picked Compounds. Further: nearly all actives have a fitted effect of over 65% in size.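 On activity change, negative = inhibition: 0% = DMSO wells and -100% = EGTA control giving full inhibition.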 Particulars: purified EYA2 phosphatase activity, qHTS confirmation; series mostly up to 46.1 µM; activity change, negative = inhibition: at the top concentration. The procedure, abridged:
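Eya2 (0.2 uM working solution) preincubated 10 min at room temperature with compound in pH 7.5 HEPES buffer with MgCl2, BSA, DTT. OMFP added (50 uM working solution), 10 min more; fluorescence 485/525 nm, normalized to EGTA and DMSO.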
`CCN(CC)c1ccc(/C=C/c2c(C)cnc3ccc(C)cc23)cc1`: the Potency is 8.49 µM (active).
The same measure, in the same setting: the result for `COc1cc2c(cc1OC)-c1cc(Nc3ccc(F)cc3)nc(=O)n1CC2` reads 2.39 µM (active); that for `COc1ccc(C2CC(c3ccccc3OC(=O)/C=C/c3ccccc3)=NN2C(C)=O)cc1` (centres undefined), 19 µM (active).
Regarding `COc1ccc(C(=O)CC(=O)Nc2ccc([N+](=O)[O-])cc2)cc1`, the “activity change, negative = inhibition” value was -14.9%.
As for `COc1ccc(N)cc1-n1c(C)ccc1C`, the “activity change, negative = inhibition” value is -0.42%.
On to `CCCCC(=O)NC(c1cccc([N+](=O)[O-])c1)c1ccc2cccnc2c1O` (centres undefined), for which the Potency was 4.26 µM (active).
For `CN(C)C(CNC(=O)c1ccc2c(c1)S(=O)(=O)c1ccccc1C2=O)c1ccco1` (centres undefined), the “activity change, negative = inhibition” value is -29.2%.
Turning to `COc1ccc(/C=C(/C#N)C(=O)Nc2ccc(O)cc2)cc1C(=O)O`, the Potency is 9.53 µM (active).
Consider `COc1ccc(N(CC(=O)Nc2nc3ccc(C)cc3s2)S(=O)(=O)c2c(C)nn(C)c2C)cc1`, for which the “activity change, negative = inhibition” value is -25.2%.
Turning to `Cc1cc(=O)n2[nH]c(Nc3cccc(Cl)c3)nc2n1`, the “activity change, negative = inhibition” value was -20.9%.
For the compound `Cc1ccc(C(=O)Oc2ccc(C(=O)COC(=O)c3cnccn3)cc2)cc1`, the Potency is 0.478 µM (active).
The same measure, in the same setting: with `Cc1ccc(Nc2nc(NCCO)nc3c2cnn3C)cc1Cl` the figure was 7.57 µM (active).
On to `C#Cc1cccc(NC(=O)CSc2nnc(-c3ccc(C(F)(F)F)cn3)o2)c1`, for which the Potency is 15.1 µM (active).
With `COc1ccc(-c2cn3c(C)c(C(=O)NCc4ccc5c(c4)OCO5)sc3n2)cc1`, the “activity change, negative = inhibition” value is -15.9%.
The same measure, in the same setting: the result for `N#Cc1ccc(CSc2nnc(-c3c[nH]c4ccccc34)n2-c2ccccc2)cc1` reads -25.4%; that for `NC(=O)c1nc(C(=O)N2CCCCC2)c2ccccc2n1`, -4.08%.
With `COc1ccc(N2CCN(Cc3ccc(Br)s3)CC2)cc1`, the Potency was 10.7 µM (active).
With `COc1cccc(OC)c1C(=O)OCC(=O)NCC1CCCCC1`, the “activity change, negative = inhibition” value was -9.42%.
On to `COc1ccc(Nc2nnc(-c3ccc(C(N)=O)cc3)c3ccccc23)cc1`, for which the Potency is 4.78 µM (active).
On the same count and under the same terms, the result for `CCc1cnc2ccccc2c1/C=C/c1ccc(N(C)C)cc1` reads 7.57 µM (active).
The same measure, in the same setting: with `Cc1cc(C)n2nc(SCCOc3ccccc3F)nc2n1` the figure was 15.1 µM (active); with `O=C(Oc1ccc(C(=S)N2CCOCC2)cc1)c1ccc(F)cc1`, 7.57 µM (active).
As for `COc1ccccc1-c1noc2c1C(=O)N(Cc1cn(-c3ccc(Cl)cc3)nn1)CC2`, the “activity change, negative = inhibition” value is -24.7%.
As for `Cc1c(NC(=O)c2ccco2)cccc1C(=O)NN1C(=O)c2ccccc2C1=O`, the “activity change, negative = inhibition” value was -17.1%.
Turning to `CN(C)c1ccc(NC(=O)CC(NCc2ccccn2)C(=O)O)cc1` (centres undefined), the Potency is 0.849 µM (active).
On the same count and under the same terms, with `O=C(CCS(=O)(=O)c1ccc(F)cc1)Nc1nc(-c2ccccn2)cs1` the figure was 13.5 µM (active); with `COC(=O)c1ccccc1NC1=C/C(=N\S(=O)(=O)c2cccs2)c2ccccc2C1=O`, 1.69 µM (active).
Take `CCOc1ccc(Nc2cc3n(c(=O)n2)CCc2cc(OC)c(OC)cc2-3)cc1`: the Potency was 6.75 µM (active).
On the same count and under the same terms, with `COc1ccc(C(=O)/C=C/Nc2ccc(S(=O)(=O)Nc3nc(C)cc(C)n3)cc2)cc1OC` the figure was 13.5 µM (active).
Consider `CC1CCCCC1Nc1nc2ccc(Cl)cc2n2cnnc12` (centres undefined), for which the “activity change, negative = inhibition” value was -24%.
On to `Cn1cc(SCC(=O)Nc2ccc3c(c2)OCCO3)c2ccccc21`, for which the “activity change, negative = inhibition” value is -12.8%.
As to `CCc1nnc2c(N(C)C)nc3ccccc3n12`, the Potency is 15.1 µM (active).
Same read-out and setting: the result for `O=C(Nc1nc(-c2ccccn2)cs1)c1cccc(S(=O)(=O)N2CCOCC2)c1` reads 1.51 µM (active); that for `O=C(Oc1ccc(C(=S)N2CCOCC2)cc1)c1cccc([N+](=O)[O-])c1`, 7.57 µM (active).
With `O=C(CSc1ccc(-c2ccccn2)nn1)N1CCCC1`, the Potency was 12 µM (active).
The same measure, in the same setting: with `CC(=O)Oc1cccc2c1C(=O)c1c(OC(C)=O)cc(C(=O)O)cc1C2=O` the figure was 16.9 µM (active).
The same measure, in the same setting: the result for `COc1cc(NC(=O)c2cccs2)c(OC)cc1NC(=O)CCn1nnc2ccccc21` reads 16.9 µM (active); that for `O=C1C=C(Nc2ccccc2)C(=O)c2ccccc21`, 6.01 µM (active).
On to `O=C(Oc1ccc(C(=S)N2CCOCC2)cc1)c1ccccc1F`, for which the Potency is 6.01 µM (active).
Same read-out and setting: the result for `COc1ccc(NC(=O)COc2cccc3c2CCN(C)C3=O)c(OC)c1` reads 12 µM (active).
In the case of `COCCN(Cc1cc2cc3c(cc2nc1Cl)OCO3)C(=O)Nc1ccc(OC)cc1`, the “activity change, negative = inhibition” value was -8.91%.
For the compound `Cc1nc(-n2[nH]c3c(c2=O)CCCC3)[nH]c(=O)c1Cc1ccccc1`, the Potency was 19 µM (active).
On to `O=C(O)C(Cc1ccccc1)N1C(=O)/C(=C/C=C/c2ccco2)SC1=S` (centres undefined), for which the Potency was 6.75 µM (active).
On the same count and under the same terms, with `COc1ccccc1NC(=O)C1=C(C)NC2=C(C(=O)CC(c3ccc(OC)c(OC)c3)C2)C1c1coc2ccccc2c1=O` (centres undefined) the figure was 21.3 µM (active).
Take `Cc1cc(/C=C2\C(=N)N3N=C(CC(=O)N4CCOCC4)SC3=NC2=O)c(C)n1Cc1ccccc1`: the “activity change, negative = inhibition” value is -27.6%.
The same measure, in the same setting: the result for `CN(C)C(C)(C)C#CC(O)(c1ccccc1)c1ccccc1` reads -3.24%.
For the compound `COc1ccc(C(=O)Nc2cc(OC)c(NC(=O)Nc3ccccc3)cc2OC)cc1`, the “activity change, negative = inhibition” value was -25.1%.
In the case of `Nc1nc2c(c(=O)[nH]1)C(c1ccccc1)C1=C(N2)c2ccccc2C1=O` (centres undefined), the Potency is 1.69 µM (active).
The same measure, in the same setting: with `O=c1cc(CSc2ccc(Cl)cc2)nc(-c2ccccn2)[nH]1` the figure was 2.13 µM (active); with `c1ccc(CSc2ccc3nnc(-c4ccccn4)n3n2)cc1`, 19 µM (active).
`O=C(Oc1ccc(C(=S)N2CCCCC2)cc1)c1ccccc1F`: the Potency is 13.5 µM (active).
Regarding `COc1ccc(S(=O)(=O)c2c(O)c3ccc(C(=O)Nc4cccc(F)c4)cc3[nH]c2=O)cc1`, the Potency is 0.338 µM (active).
Still for that read-out and setting: the result for `Cc1ccc(/C=C/C(=O)Nc2ccc(N(C)C)cc2)o1` reads 19 µM (active).
The same measure, in the same setting: the result for `Nc1nc2c(c(=O)[nH]1)C(c1cccc3ccccc13)C1=C(N2)c2ccccc2C1=O` (centres undefined) reads 7.57 µM (active).
Turning to `O=C(C[n+]1ccccc1)c1ccc(O)c(O)c1`, the “activity change, negative = inhibition” value was -16.6%.
As to `COc1ccc(-c2cn(Cc3ccc4c(c3)C(=O)c3ccccc3C4=O)nn2)cc1`, the “activity change, negative = inhibition” value was -4.41%.
In the case of `Cc1cc(Br)c(NC(=O)c2ccccc2[N+](=O)[O-])cc1C`, the “activity change, negative = inhibition” value was -9.39%.
As for `COc1cc(C=NO)nc(-c2ccccn2)c1`, the Potency was 1.2 µM (active).
The same measure, in the same setting: the result for `Cc1cnc2c(C)ccc(C)c2c1/C=C/c1ccc(N(C)C)cc1` reads 6.01 µM (active).
`CC(=O)Nc1ccc(OC(=O)c2cc3cc(Br)ccc3oc2=O)cc1`: the Potency was 7.57 µM (active).
The same measure, in the same setting: the result for `CCOc1ccc(S(=O)(=O)N2CCN(C)CC2)cc1NC(=O)c1ccccc1F` reads 8.49 µM (active); that for `CN(C)c1ccc(/C=C2\C=Cc3ccccc32)cc1N`, 15.1 µM (active); that for `Cn1nc(C(=O)Nc2nc3ccccc3[nH]2)c2ccccc2c1=O`, 16.9 µM (active).
Same read-out and setting: with `Cc1ccccc1NC(=O)CSc1ccc(-c2ccccn2)nn1` the figure was 4.26 µM (active).
In the case of `O=C(CN1C(=O)c2ccccc2C1=O)Nc1nc(-c2cccc([N+](=O)[O-])c2)cs1`, the “activity change, negative = inhibition” value is -5.34%.
For the compound `COc1cc(C(=O)Nc2scc(-c3ccc(Br)cc3)c2C(=O)O)cc(OC)c1OC`, the Potency was 19 µM (active).
As to `O=C(COc1ccccc1/C=C1/NC(=O)NC1=O)Nc1ccccc1`, the “activity change, negative = inhibition” value is -25.6%.
With `O=C(Oc1ccc(C(=S)N2CCOCC2)cc1)c1cccc(Cl)c1`, the Potency is 8.49 µM (active).
In the case of `CC(C)Cc1nc2oc3c(=O)[nH]cnc3c2c2c1CCC2`, the Potency was 19 µM (active).
With `Cc1cc(NC(=O)CSc2nnnn2-c2ccccc2C)no1`, the “activity change, negative = inhibition” value is -21.9%.
For the compound `CN1/C(=C\C(=S)NC(=O)c2ccccc2Cl)C(C)(C)c2ccccc21`, the Potency was 16.9 µM (active).
As for `CS(=O)(=O)c1ccc2nc(NC(=O)c3ccccc3Cl)sc2c1`, the “activity change, negative = inhibition” value was -4.83%.
Take `O=C1c2ccccc2C(=O)c2c(Nc3ccc(CCO)cc3)ccc(O)c21`: the Potency is 6.01 µM (active).
On the same count and under the same terms, with `CSCCC(=O)Nc1nc(-c2ccccn2)cs1` the figure was 19 µM (active); with `CCCCn1nc(C(=O)Nc2ccc3c(c2)OCO3)c2ccccc2c1=O`, 12 µM (active).
With `COc1ccccc1N1CCN(/N=C/C=C\c2ccccc2[N+](=O)[O-])CC1`, the Potency was 15.1 µM (active).
As for `Cc1nc2c(C(=O)Nc3ccc(N4CCCC(O)C4)cc3)snc2c(=O)[nH]1` (centres undefined), the “activity change, negative = inhibition” value is -21.6%.
For `CCOc1cc(/C=C2/NC(=O)NC2=O)cc(Br)c1OCc1ccc(C(=O)O)cc1`, the Potency is 21.3 µM (active).
For `COc1ccc(NC(=O)c2ccc(CN3CCc4ccccc4C3)cc2)c(OC)c1`, the “activity change, negative = inhibition” value is -24.9%.
The same measure, in the same setting: the result for `O=C1NC(=O)/C(=C\c2ccccc2OCc2cccc([N+](=O)[O-])c2)N1` reads -27.6%.
Regarding `CCn1ccnc1CNCc1cn(-c2cc(C)ccc2C)nc1-c1ccccc1`, the Potency is 15.1 µM (active).
On the same count and under the same terms, the result for `CCOC(=O)C(C)Sc1nc(-c2ccccn2)ncc1OC` (centres undefined) reads 2.13 µM (active).
`CCN(CC)c1ccc(NC(=O)c2ccc3c(c2)c(C)c(C)n3C)cc1`: the Potency is 13.5 µM (active).
For the compound `Cc1ccc(CNC(=O)c2ccc(-n3cccc3)cc2)cc1`, the “activity change, negative = inhibition” value was -19.7%.
In the case of `Cn1nnnc1SCC(=O)Nc1ccc2c(c1)OCO2`, the “activity change, negative = inhibition” value was -11%.
Same read-out and setting: with `CCn1c(SCC(=O)N2CCN(c3ccccc3)CC2)nc2c(c1=O)SC(C)C2` (centres undefined) the figure was -26.4%; with `COc1ccc(/C=C/C(=O)Nc2ccc3nc4n(c(=O)c3c2)CCCC4)cc1`, -23.1%.
As for `Nc1nccnc1C(=O)OCC(=O)Nc1ccc2[nH]c(=O)[nH]c2c1`, the Potency is 13.5 µM (active).
The same measure, in the same setting: the result for `Cc1n[nH]c(=S)n(NC(=O)CC(=O)Nn2c(=S)[nH]nc(C)c2=O)c1=O` reads 1.51 µM (active); that for `CC(=O)Oc1cccc2c1C(=O)C1CC=CC(OC(C)=O)C1C2=O` (centres undefined), 15.1 µM (active).
As to `O=C(O)c1c2c(nc3ccc(S(=O)(=O)N4CCC(C(=O)NC5CCCC5)CC4)cc13)CCCCC2`, the “activity change, negative = inhibition” value is -12.6%.
Consider `O=C(CCS(=O)(=O)c1ccc(Br)cc1)N1CCCCCC1`, for which the “activity change, negative = inhibition” value was -25.4%.
Same read-out and setting: the result for `CCCC[C@@]1(C2CCCC2)Cc2cc(OCC(=O)O)c(Cl)c(Cl)c2C1=O` reads -29%; that for `O=S(=O)(NCCSCc1ccc(Cl)c(Cl)c1)c1ccc2c(c1)OCCO2`, -18.2%.
